Shown are actives, neighbours in structure and some others; about 3.1% of the full set was active somewhere.
PLK1 PBD block – blocks phosphopeptide binding to human PLK1 polo-box domain. P53350. AID 720504. hit rate 2.8% among 360,000. Potency, µM, without a hit: max response, negative = inhibition, usual class: inhibitors. Plk1 PBD binding of FITC phosphopeptide, fluorescence polarization; note: potency is the fitted concentration of half-maximal effect; series mostly up to about 57 µM; % is set by controls: 0 for no effect and ±100 for the full control effect; nearly all actives have a fitted effect of over 65% in size
Target sequence (P53350 whole entry, looked up, the tested form may be a part): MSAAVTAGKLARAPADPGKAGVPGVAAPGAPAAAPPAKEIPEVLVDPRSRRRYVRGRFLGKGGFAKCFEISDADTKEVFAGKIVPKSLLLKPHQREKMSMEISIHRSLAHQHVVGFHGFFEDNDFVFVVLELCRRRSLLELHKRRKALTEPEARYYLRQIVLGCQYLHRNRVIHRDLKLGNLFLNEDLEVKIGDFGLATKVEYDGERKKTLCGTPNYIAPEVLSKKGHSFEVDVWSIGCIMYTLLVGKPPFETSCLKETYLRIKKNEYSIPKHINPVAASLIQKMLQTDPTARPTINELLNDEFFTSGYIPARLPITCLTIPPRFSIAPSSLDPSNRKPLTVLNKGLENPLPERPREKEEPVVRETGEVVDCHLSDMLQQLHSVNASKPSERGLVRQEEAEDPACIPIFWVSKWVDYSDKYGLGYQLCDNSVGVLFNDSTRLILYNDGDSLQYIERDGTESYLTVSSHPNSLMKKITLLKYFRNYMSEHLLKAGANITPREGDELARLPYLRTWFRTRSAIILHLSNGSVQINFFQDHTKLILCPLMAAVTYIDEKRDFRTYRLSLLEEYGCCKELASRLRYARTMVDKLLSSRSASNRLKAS
Vif-A3F inh – Vif-A3F binding inhibition. HeLa A3F-eYFP + Vif (tagged APOBEC3F with the HIV-1 protein that degrades it), YFP fluorescence increase. Potency, µM (titrated, usually from 46.1 µM), without a hit: at the highest dose activity, negative = active. hit rate 0.2% among 390,000. AID 602313; note: potency is the fitted concentration of half-maximal effect; % of control where 0% means no effect; nearly all actives have a fitted effect of over 65% in size
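HeLa cells stably expressing Vif plus C-terminally eYFP-tagged A3F were seeded, incubated overnight at 37 deg C, dosed with compound, incubated overnight again at 37 deg C. Yellow fluorescence (Ex 488/Em 500-530) reported blocked Vif-mediated A3F-eYFP degradation.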
TSHR antag – antagonists of human thyroid stimulating hormone receptor; hit rate 0.2% among 330,000; P16473; activity change, negative = inhibition, % at 11.5 µM; TSHR-expressing cells, TSH-stimulated cAMP HTRF, 2 h; hits give low values; AID 504810;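 active = activity change below a set negative limit, meaning inhibition stronger than a set level, cut at about -70% in these data; inconclusive = activity change between two set negative limits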; note: % is set by controls: 0 for no effect and ±100 for the full control effect
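Inhibition of cAMP made by TSHR-expressing cells under TSH stimulation (4nM final, EC80; 2 h, 37 deg C) is quantified with a one-step lysis HTRF kit, anti-cAMP cryptate versus cAMP-d2.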
Vif-APOBEC3G blk – blocks the Vif interaction with human APOBEC3G; Potency, µM (doses to about 46.1 µM), inactives show at the highest dose activity, negative = active, hits mostly inhibitors; Q9HC16; hit rate 0.076% among 410,000; HeLa A3G-eYFP + Vif (tagged APOBEC3G with the HIV-1 protein that degrades it), YFP fluorescence, overnight; note: potency is the fitted concentration of half-maximal effect; % is set by controls: 0 for no effect and ±100 for the full control effect; nearly all actives have a fitted effect of over 60% in size
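Read-out is eYFP fluorescence (Ex 488/Em 500-530) from Vif-expressing HeLa A3G-eYFP cells; more signal means A3G escaped Vif-mediated degradation. Cells plated overnight, compound pinned in, incubated overnight at 37 deg C.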
VDR inh – vitamin D3 receptor (human) inhibition | P11473 | VDR-SRC2-3 peptide fluorescence polarization, 2 h | Potency, µM, for inactives: max response, negative = inhibition, hits mostly inhibitors | hit rate 0.93% among 400,000; note: potency is the fitted concentration of half-maximal effect; % is set by controls: 0 for no effect and ±100 for the full control effect
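Reagent solutions, kept cold and dark, are dispensed first; compounds are then pinned in at 23 nl, plates briefly spun, and incubated 2 h at ambient temperature. Inhibition of VDR–SRC2-3 peptide binding is read by fluorescence polarization.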
* hit, by the source's call; ? = inconclusive; . = no result shown; ! = not active in a repeat. Unless noted, calls come from the whole dose curve; as a rule, active = well fitted curve in the direction sought with a large enough effect; inconclusive = small, poorly fitted or top-dose-only effect, or another doubt; inactive = no such curve, though single readings can be large; an effect the other way counts as inactive or inconclusive.

SMILES | PLK1 PBD block | Vif-A3F inh | TSHR antag | Vif-APOBEC3G blk | VDR inh
CC1CC(O)[C@]2(O)[C@]13CC(=O)OC[C@@]2(C)[C@@](C)(O)C(=O)C3 (some centres not stated) | . | . | . | . | 13%
Cc1ccc(S(=O)(=O)Nc2ccc3c(c2)CC(=O)N([C@H](C)CO)C[C@@H](C)[C@H](CN(C)S(=O)(=O)c2ccccc2)O3)cc1 | 21µM* | 2% | -8 | -12% | ?
CC1(C(=O)O)CCCC2(C)c3cc(O)ccc3CCC12 (configuration not stated) | -17% | 3% | . | 0% | 6%
CN(C(=O)Oc1ccc([N+](=O)[O-])cc1)c1ccccc1 | -1% | 3% | 13 | 1% | -11%
CSCC[C@H](NC(=O)[C@H](CC(C)C)NC(=O)[C@@H](Cc1cnc[nH]1)NC(=O)[C@H](Cc1ccccc1)NC(=O)[C@@H](Cc1ccccc1)NC(=O)[C@@H](N)Cc1ccc(O)cc1)C(N)=O | . | . | . | . | -14%
O=c1[nH]c(=O)n(-c2ccccc2F)c(O)c1/C=C1\C=Nc2ccccc21 | 4.2µM* | -3% | 4 | -21% | -17%
Cn1cnc([N+](=O)[O-])c1Sc1ccc([N+](=O)[O-])cc1 | 11µM* | -4% | 4 | 0% | -28%
CC[C@@]1(O)C(=O)OCc2c1cc1n(c2=O)-c2cc3ccccc3nc2C1 | . | . | . | . | -2%
CN1C(=O)C(Cc2cccc3ccccc23)C(=O)N(C)C1=O | 21µM* | 0% | 11 | 2% | ?
CC(=O)Nc1cccc(-c2ccnc3c2CC(C(=O)NCc2ccco2)O3)c1 (configuration not stated) | -1% | . | . | ? | .
Cc1cccc(-n2c(O)c(/C=C3/C(c4ccccc4)=Nc4ccccc43)c(=O)[nH]c2=O)c1 | 13µM* | ? | 11 | -17% | 89µM*
Cn1c(O)c(C(=Nc2ccccc2)SCc2ccc(Cl)cc2)c(=O)n(C)c1=O | 27µM* | -7% | -30 | -1% | ?
Cc1ccc(N=Cc2c(O)n(-c3ccc(C)cc3)c(=O)[nH]c2=O)cc1 | -12% | -8% | . | 2% | 7%
CCOC(=O)c1cccc(NC(=O)c2c(O)[nH]c(=O)[nH]c2=O)c1 | -3% | 6% | . | -6% | -20%
COc1ccc(N2C(=O)/C(=C/c3ccc(OC)c(OC)c3)C(=O)NC2=S)cc1 | 7.5µM* | 3% | 8 | 0% | ?
O=C1C(Cl)=C(N2CCOCC2)C(=O)N1c1ccccc1F | -13% | 4% | 10 | 0% | 14µM*
CC(C)[C@H](NC(=O)[C@H](CC(=O)O)NC(=O)[C@H](Cc1ccccc1)NC(=O)[C@@H](C)NC(=O)[C@@H](N)Cc1ccc(O)cc1)C(=O)N[C@H](C(=O)NCC(N)=O)C(C)C | . | . | . | . | 9%
CN1C(=O)NC(=O)/C(=C/c2ccc(C(=O)O)cc2)C1=O | 12µM* | 1% | 6 | 2% | ?
COC(=O)C1=CO[C@@H](C)[C@@H]2CN3CC[C@]4(C(=O)Nc5c4ccc(OC)c5OC)[C@H]3C[C@H]12 | . | . | . | . | -19%
F/C(COc1ccc2c(c1)[nH]c1ccccc12)=C1/CN2CCC1CC2 | . | . | . | . | 17%
CCCOc1ccc(C(C)=O)cc1Cc1c(O)[nH]c(=S)[nH]c1=O | 30µM* | -11% | 25 | -2% | ?
C[C@H]1CC[C@@H]2[C@@H](C)[C@H]3C(C[C@H]4C5CC[C@H]6C[C@@H](O)CC[C@]6(C)C5CC[C@]34C)N2C1 (some centres not stated) | . | . | . | -2% | -16%
O=C1NC(=O)N(Cc2ccccc2Cl)C(=O)/C1=C/N1CCOCC1 | ? | -10% | -3 | -11% | ?
COc1ccc(/C=C2/C(=O)N(c3ccccc3)N=C2C)cc1 | 3.8µM* | -15% | . | -5% | 89µM*
NCC(O)c1cc(O)c(O)cc1F (configuration not stated) | 1% | 0% | -19 | -1% | 28µM*!
SMILES | PLK1 PBD block | Vif-A3F inh | TSHR antag | Vif-APOBEC3G blk | VDR inh
Cc1c2ccncc2c(C)c2c1[nH]c1ccccc12 | -7% | 10µM* | -10 | ? | -10%
Cn1cccc1/C=C1\C(=O)NC(=O)N(Cc2ccccc2)C1=O | ? | -14% | 10 | -12% | ?
C=C1C(=O)O[C@@H]2C[C@@H](C)[C@H]3C=CC(=O)[C@]3(O)C[C@@H]12 | -7% | ? | 7 | ? | -27%
Cc1ccc(C[N+](C)(C)C)o1 | . | . | . | . | -1%
CCOC(=O)c1sc(/N=C/c2c(O)n(-c3cccc(C)c3)c(=O)[nH]c2=O)c(C#N)c1C | 19µM* | 3% | 8 | -11% | ?
COC(=O)N(c1ccccc1)P1(=S)OCCO1 | 12µM* | -5% | 39 | 1% | ?
Cc1nn(C)c(C)c1-c1cccc2c1CCC(N(C)C)C2 (configuration not stated) | . | . | . | . | 11%
C=CCN1C[C@H](C)N([C@H](c2ccc(C(=O)N(CC)CC)cc2)c2cccc(O)c2)C[C@H]1C | . | . | . | . | 11%
CC(C)C[C@H]1C(=O)N2CCCC2[C@]2(O)O[C@](NC(=O)[C@@H]3C=C4c5cccc6[nH]c(Br)c(c56)C[C@H]4N(C)C3)(C(C)C)C(=O)N12 (some centres not stated) | . | . | . | . | 18µM*
O=C(O)Cc1cnc[nH]1 | -12% | 6% | -14 | -2% | 4%
CCOc1ccc(C(=O)OC2CC3CCC(C2)N3C)cc1 (configuration not stated) | -1% | 10% | 2 | -1% | -6%
CC(=O)[C@@H]1CC[C@H]2[C@@H]3CC[C@@H]4CC(=O)CC[C@]4(C)[C@H]3CC[C@]12C | . | . | . | . | 50µM*
Cc1ccc(/C=C2/C(=O)NC(=O)N(C)C2=O)cc1 | 11µM* | 5% | 16 | 0% | -9%
CCOc1c(P(=S)(N(C)C)N(C)C)c(C)nn1-c1ccccc1 | -9% | 6% | 4 | 1% | 5%
CCCn1c(=O)n(C)c(=O)c2c(SCC(=O)NC34CC5CC(CC(C5)C3)C4)nc(CC(C)C)nc21 | 30µM* | -13% | -1 | 0% | -8%
CCOP(=S)(OCC)Oc1nc(Cl)c(Cl)cc1Cl | 30µM* | -11% | 14 | -2% | 32µM*
CCOc1ccc(N2C(=O)/C(=C/c3ccco3)C(=O)NC2=S)cc1 | 1.3µM* | 1% | -12 | 3% | 79µM*
CC(C)C1C(=O)O[C@@H]2CCN3CC=C(COC(=O)[C@](C)(O)[C@]1(C)O)[C@H]23 (some centres not stated) | . | . | . | . | 13%
COc1cc2c(cc1OC)[C@@H]1C(=O)c3ccc(OC)c(CC=C(C)C)c3OC1CO2 (some centres not stated) | . | . | . | . | -7%
Cc1ccc(Sc2ccc(C=C3C(=O)N(C)C(=O)N(C)C3=O)o2)cc1 | 0.53µM* | 1% | 28 | 0% | ?
CCOC(=O)c1c(NC(=O)c2ccc(OC)cc2)sc2c1CCCCC2 | . | -6% | . | -1% | ?
CCOC(=O)N(c1ccccc1)P1(=S)OCC(C)O1 (configuration not stated) | -7% | 0% | -2 | -2% | 5%
C[C@]12CC[C@H]3[C@@H](CC[C@]4(O)C[C@@H](O)CC[C@]34C=O)[C@@]1(O)CC[C@@H]2C1=CC(=O)OC1 | -1% | -11% | -72* | -5% | -4%
O=C1OC(c2cc(I)c(O)c(I)c2)(c2cc(I)c(O)c(I)c2)c2ccccc21 | . | . | . | . | 20µM*
CN(C)C(=S)SC(=S)N(C)C | . | . | . | . | 28µM*

Compound activity deposited in PubChem by National Center for Advancing Translational Sciences (NCATS).
